Assay results reported in PubChem BioAssay AID1159580 (chemical genetic matrix, 2015).
Several values for one entry are separate records, joined by “and”; a condition that tells them apart may be missing. Identical values can stand only once. Out of some 5,500 compounds screened, about 2,000 (36%) were called active. Roughly 18% stayed inconclusive and do not appear here. Rule as the data show it: active = normalized growth mostly below about 0.91 (no sharp cut-off); inconclusive = no clear call, values can overlap the other calls; inactive = mostly above about 0.92. Some of the results follow.

Experiment: chemical genetic growth profiling, strain panel (AID 1159580);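 also: tested at 20 µM; growth read once vehicle control cultures reached saturation at 30 °C; 1 = growth at the plate median or of vehicle wells; lower values mean less growth of the strain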
Settings: growth OD
[1] = S. cerevisiae deletion strains, locus YAL013W, strain DEP1, active compounds read low
[2] = S. cerevisiae deletion strains, locus YBR229C, strain ROT2, active compounds read low
[3] = S. cerevisiae deletion strains, locus YDL101C, strain DUN1, active compounds read low
[4] = S. cerevisiae deletion strains, locus YDR150W, strain NUM1, active compounds read low
[5] = S. cerevisiae deletion strains, locus YEL061C, strain CIN8, active compounds read low
[6] = S. cerevisiae deletion strains, locus YGR078C, strain PAC10, active compounds read low
[7] = S. cerevisiae deletion strains, locus YHR030C, strain SLT2, active compounds read low
[8] = S. cerevisiae deletion strains, locus YHR087W, strain rtc3, active compounds read low
[9] = S. cerevisiae deletion strains, locus YJR043C, strain POL32, active compounds read low
[10] = S. cerevisiae deletion strains, locus YJR075W, strain HOC1, active compounds read low
[11] = S. cerevisiae deletion strains, locus YLR039C, strain RIC1, active compounds read low
[12] = S. cerevisiae deletion strains, locus YLR058C, strain SHM2 (second series), active compounds read low
[13] = S. cerevisiae deletion strains, locus YLR085C, strain ARP6, active compounds read low
[14] = S. cerevisiae deletion strains, locus YLR262C, strain YPT6, active compounds read low
[15] = S. cerevisiae deletion strains, locus YML094W, strain GIM5, active compounds read low
[16] = S. cerevisiae deletion strains, locus YMR219W, strain ESC1, active compounds read low
[17] = S. cerevisiae deletion strains, locus YNL153C, strain GIM3, active compounds read low
[18] = S. cerevisiae deletion strains, locus YNL298W, strain CLA4 (second series), active compounds read low
[19] = S. cerevisiae deletion strains, locus YNL322C, strain KRE1, active compounds read low
[20] = S. cerevisiae deletion strains, locus YNR030W, strain Alg12, active compounds read low
[21] = S. cerevisiae deletion strains, locus YPL055C, strain LGE1, active compounds read low
[22] = S. cerevisiae deletion strains, locus YPL241C, strain CIN2, active compounds read low
[23] = S. cerevisiae deletion strains, locus YPR135W, strain CTF4, active compounds read low
[24] = S. cerevisiae deletion strains, locus YDL134C, strain PPH21, active compounds read low
[25] = S. cerevisiae deletion strains, locus YMR263W, strain SAP30, active compounds read low

Measured: normalized growth

O=S(=O)(Nc1ccc(Oc2ccc(Cl)cc2)cc1)c1ccccc1
active: [1] 0.219 | [2] 0.923 | S. cerevisiae deletion strains, locus YCL061C, strain MRC1, active compounds read low 0.851 | [4] 0.518 | [5] 0.51 | S. cerevisiae deletion strains, locus YGR052W, strain FMP48, active compounds read low 0.122 | [6] 0.901 | [7] 0.114 and 0.113 | S. cerevisiae deletion strains, locus YHR079C, strain IRE1, active compounds read low 0.199 | S. cerevisiae deletion strains, locus YHR082C, strain KSP1, active compounds read low 0.137 | [8] 0.866 | S. cerevisiae deletion strains, locus YJL095W, strain BCK1, active compounds read low 0.108 | [9] 0.843 | S. cerevisiae deletion strains, locus YJR066W, strain TOR1, active compounds read low 0.206 | S. cerevisiae deletion strains, locus YKL203C, strain TOR2, active compounds read low 0.274 | [11] 0.293 | [13] 0.247 | S. cerevisiae deletion strains, locus YLR113W, strain HOG1, active compounds read low 0.166 | [14] 0.117 | [15] 0.483 | [16] 0.925 | [17] 0.879 | S. cerevisiae deletion strains, locus YNL183C, strain NPR1, active compounds read low 0.154 | S. cerevisiae deletion strains, locus YNL207W, strain RIO2, active compounds read low 0.248 | [18] 0.321 | [20] 0.191 | S. cerevisiae deletion strains, locus YOR119C, strain RIO1, active compounds read low 0.226 | S. cerevisiae deletion strains, locus YOR231W, strain MKK1, active compounds read low 0.159 | [21] 0.106 | [22] 0.341 | S. cerevisiae deletion strains, locus YPL256C, strain CLN2, active compounds read low 0.239 | [23] 0.309
inactive: [3] 0.911 | [10] 0.899 | [12] 0.998 | [19] 1.04

O=c1c2cc(NS(=O)(=O)c3ccc(Cl)cc3)ccc2oc2ncccc12
inactive: [1] 0.979 | [2] 1.02 | [3] 0.988 | [24] 1 | [4] 0.961 | [5] 1.04 | [6] 0.979 | [7] 0.998 | [8] 1.06 | [9] 0.976 | [10] 1.03 | [11] 1.03 | [12] 1.02 | [13] 1.04 | [14] 1.07 | [15] 1.08 | [16] 1.02 | [25] 0.991 | [17] 0.993 | [18] 0.997 | [19] 0.994 | [20] 1.02 | [21] 1.04 | [22] 1.01 | [23] 0.984

Cc1ccc(S(=O)(=O)Nc2ccc(C)c([N+](=O)[O-])c2)cc1
inactive: [1] 0.995 | [2] 0.988 | [3] 0.95 | [24] 0.994 | [4] 0.958 | [5] 1.03 | [6] 0.986 | S. cerevisiae deletion strains, locus YGR229C, strain SMI1, active compounds read low 1 | [7] 0.989 | [8] 1.02 | S. cerevisiae deletion strains, locus YJL187C, strain SWE1, active compounds read low 1.01 | [9] 0.976 | [10] 0.971 | S. cerevisiae deletion strains, locus YKL190W, strain CNB1, active compounds read low 0.988 | [11] 1.02 | [12] 1 | [13] 0.991 | [14] 1.01 | [15] 1.01 | [16] 0.993 | [25] 0.999 | [17] 0.979 | [18] 0.963 | [19] 0.983 | [20] 0.961 | S. cerevisiae deletion strains, locus YOL006C, strain TOP1, active compounds read low 1.02 | [21] 1.01 | [22] 0.952 | [23] 0.898 | S. cerevisiae strains, strain wild type, active compounds read low 0.981
